# Test results taken from PubChem BioAssay (Tox21).
# Records with an inconclusive call do not appear. Active and inactive are the calls of the source. The call rests on the fitted dose curve; in most records, active means well fitted activation curve with a large enough effect in the repeat runs; inconclusive means weak or mixed curves; inactive means no such curve, though single readings can be large or run the other way.
# Test: qHTS assay for small molecules that induce genotoxicity in human embryonic kidney cells expressing luciferase-tagged ATAD5 (AID 651632); further: nearly all actives have a fitted effect of over 15% in size
# Conditions: HEK293T ATAD5-luciferase induction, 16 h; series mostly up to 83.3 µM; activation: at the top concentration
# Source text: U.S. Tox21 Program National Center for Advancing Translational Sciences [NCATS] NIH Chemical Genomics Center [NCGC] U.S. Environmental Protection Agency [EPA] National Institutes of Environmental Health Sciences [NIEHS] National Toxicology Program [NTP] U.S. Food and Drug Administration [FDA] Tox21 Assay Overview: As cancer cells divide rapidly and during every cell division they need to duplicate their genome by DNA replication. The failure to do so results in the cancer cell death. Based on this concept, many chemotherapeutic agents were developed but have limitations such as low efficacy and severe side effects etc. A new cell based assay was developed to find the compounds that effectively block DNA replication either by directly damaging DNA or by inhibiting other cellular mechanisms. Enhanced Level of Genome Instability Gene 1 (ELG1; human ATAD5) protein levels increase in response to various types of DNA damage. Using a luciferase reporter-gene tagged with ATAD5, a cell-based assay [developed by Kyungjae Myung, NHGRI, NIH] was used to measure the induction of ATAD5 in human embryonic kidney cells (HEK293T). So, increase in luciferase activity can be used to identify the compounds that cause genetic stress.
# Tox21 Assay Protocol Summary: For genotoxicity screening, 2,000 cells in 5 uL/well were dispensed into white, solid-bottom 1536-well plates using a Multidrop Combi (Thermo Scientific) dispenser. Following transfer of 23 nL compound or DMSO vehicle by a pin tool, the plates were incubated 16 hr at 37C and 5% CO2. 5 ul Amplite (AAT Bioquest, Inc.) was then added to each plate and following 30 min incubation at room temperature, luciferase activity was quantified on a ViewLux CCD-based plate reader.
# On the % scale 0 is the no-effect control and ±100 the full control effect.
row,Structure (SMILES),activation
1,CCOc1ccccc1OCCN[C@H](C)Cc1ccc(OC)c(S(N)(=O)=O)c1,-0.986% (inactive)
2,O=C(O)/C=C(\CC(=O)O)C(=O)O,1.84% (inactive)
3,CC1(C)C(=O)C(C)(C)C1=O,1.07% (inactive)
4,O=S(=O)(O)c1cc(I)c(O)c2ncccc12,3.31% (inactive)
5,C=CCON/C(CCC)=C1\C(=O)CC(C)(C)C(C(=O)OC)=C1O,1.65% (inactive)
6,NCC1CCC(C(=O)Oc2ccc(CCC(=O)O)cc2)CC1 (stereo not given),-0.38% (inactive)
7,CC(=O)OCC(=O)[C@@]1(O)CC[C@H]2[C@@H]3CCC4=CC(=O)C=C[C@]4(C)[C@H]3[C@@H](O)C[C@@]21C,8.5% (inactive)
8,CCCCCCCCC1CO1 (stereo not given),-0.547% [at 95.3 µM] (inactive)
9,C/C=C(\C)C=O,2.52% [at 95.3 µM] (inactive)
10,C=CCN1CCc2nc(N)sc2CC1,1.28% (inactive)
11,O=C[C@@H](O)[C@H](O)[C@H](O)CO,-0.816% (inactive)
12,CCCCCCCCOCCC#N,1.09% (inactive)
13,CC(=O)OC1CCC(C(C)(C)C)CC1 (stereo not given),-0.797% (inactive)
14,CC(CN1CC(=O)NC(=O)C1)N1CC(=O)NC(=O)C1 (stereo not given),-1.99% (inactive)
15,Cc1ccc(O)c(C(=O)c2ccccc2)c1,-2.32% [at 95.3 µM] (inactive)
16,BrCCOc1ccccc1,0.789% [at 95.3 µM] (inactive)
17,CC(C)C[P+](C)(CC(C)C)CC(C)C,2.2% [at 95.3 µM] (inactive)
18,Cc1ccc(S(=O)(=O)NC(=O)NN2CC3CCCC3C2)cc1 (stereo not given),0.569% [at 39.1 µM] (inactive)
19,O=C1CC2(CCCC2)CC(=O)N1CCNCC1COc2ccccc2O1 (stereo not given),-4.64% (inactive)
20,Cc1ccc2cccnc2c1,1.43% (inactive)

row,Structure (SMILES),activation
1,CN(C)CCc1c[nH]c2ccc(CS(=O)(=O)N3CCCC3)cc12,0.36% (inactive)
2,CN(C)CCc1c[nH]c2ccc(C[C@H]3COC(=O)N3)cc12,1% (inactive)
3,CCCCCCCCCCCCCCBr,2.15% [at 95.3 µM] (inactive)
4,CC1=C(O)C(=O)CO1,1.65% (inactive)
5,C=CC(=O)OCCOCCOCC,-2.62% (inactive)
6,CC(C)(C)NCC(O)COc1cccc2c1CCC(=O)N2 (stereo not given),1.58% [at 39.1 µM] (inactive)
7,CC(C)(O)CCCC1=CCC(C=O)CC1 (stereo not given),0.505% [at 95.3 µM] (inactive)
8,CN(C)CCCN(C)C,-0.426% [at 8.08 µM] (inactive)
9,Cc1cc(C)c(N)c(Cl)c1,3.68% (inactive)
10,O=C(O)CCCCCCCCCC(=O)O,7.45% (inactive)
11,O=P(O)(O)C(O)(Cc1cccnc1)P(=O)(O)O,2.35% (inactive)
12,N=C(N)N,1.25% (inactive)
13,CCCCN=C(N)N=C(N)N,-1.47% (inactive)
14,COC(=O)C(c1ccccc1Cl)N1CCc2sccc2C1 (stereo not given),-2.45% (inactive)
15,CC[N+](C)(CC)CC,1.2% (inactive)
16,CC(C)(O)c1ccc(C(C)(C)O)cc1,0.728% (inactive)
17,CCC(=O)OCCOc1ccccc1,-0.615% (inactive)
18,O=C(OOC(=O)c1ccccc1)c1ccccc1,-2.9% (inactive)
19,CN1CCN(C(=O)C2CCCCC2)CC1,1.16% (inactive)
20,CC(O)CCCCn1c(=O)c2c(ncn2C)n(C)c1=O (stereo not given),0.243% (inactive)
